Source: the supplement of paper PMC6555819

Tests used:
Assay in all cases: PBM binding z-score (relative to random genomic background probes); higher = stronger binding; sequences stand for … in GC…GCGATTGACAGCGTAGAATGAAGG
[1] = system: PPARg:RXRa DBDmut IVT, anti-RXR (DBD mutation: RXRa K156A/R161A, NR concentration 270 nM, RXRa partner concentration 90 nM)
Outline: (§1)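 Binding buffer was PBS pH 7.4 with 2% milk, 0.02% Triton X-100, 1 mM DTT, 0.2 mg/mL BSA and 0.4 mg/ml salmon testes DNA. In it, ligand-free nuclear receptor dimers were incubated 1 h on custom Agilent 4×180K protein-binding microarrays carrying double-stranded probes. Antibodies against each partner (one per run) detected binding, and z-scores were calculated against random background probes after regression normalization of scanned fluorescence.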

[2] = system: PPARg:RXRa IVT, anti-PPARg (NR concentration 270 nM, RXRa partner concentration 90 nM)
Outline: as §1

[3] = system: PPARg DBDmut:RXRa IVT, anti-PPARg (DBD mutation: PPARg1 K132A/R137A, NR concentration 270 nM, RXRa partner concentration 90 nM)
Outline: as §1

[4] = system: PPARg DBDmut IVT, anti-PPARg (DBD mutation: PPARg1 K132A/R137A, NR concentration 270 nM)
Outline: as §1

[5] = system: PPARg homodimer (NR concentration 180 nM)
Outline: as §1

[6] = system: PXR:RXRa (NR concentration 270 nM, RXRa partner concentration 90 nM)
Outline: as §1

[7] = system: PXR homodimer (NR concentration 270 nM)
Outline: as §1

[8] = system: RARa:RXR (NR concentration 270 nM, RXRa partner concentration 90 nM)
Outline: as §1

[9] = system: RARa homodimer (NR concentration 270 nM)
Outline: as §1

[10] = system: RARb:RXRa (NR concentration 270 nM, RXRa partner concentration 90 nM)
Outline: as §1

Sequence	PBM binding z-score [1]	PBM binding z-score [2]	PBM binding z-score [3]	PBM binding z-score [4]	PBM binding z-score [5]	PBM binding z-score [6]	PBM binding z-score [7]	PBM binding z-score [8]	PBM binding z-score [9]	PBM binding z-score [10]
CCTCCTAGGTCATGGTCAGCTAATCTACAGTATG	3.36	3.76	0.488	0.0352	1.57	1.77	0.241	2.36	1.05	4.02
TCTCGTAGATCAATAGAGGTTAAGAAAGTGCGCT	1.66	0.219	0.246	0.204	0.0307	3.08	0.105	1.6	0.0805	0.751
ATCTCTAGGTAAAAGTTCAGTGCATCCCGAGGAT	1.88	3.85	0.957	1.05	1.6	2.28	2.08	1.69	1.4	2.36
CGAACGAGGGAATGAGTTGATAGCAAATGCCGAT	-0.446	-0.487	-0.561	0.167	-0.451	-0.632	-0.33	-0.875	-0.143	-0.567
CGTCAAAGTTCAAGGTAACCTAACAGAAAGCAGC	0.978	2.67	0.466	0.361	2.09	4.03	2.12	3.26	1.18	5.37
ATATGTAGGTTATCGGGTCAATCAGTTTGCGCAT	7.94	7.57	3.15	2.14	2.33	3.64	3.23	4.04	1.3	2.86
TGACCAAGGTGAAAGGTCGTTGATGCACGCCTTG	2.01	4.8	0.518	-0.282	1.58	3.75	-0.00693	5.22	-0.166	3.03
TCATATAAGTAAAGGTGAAAGTCGAACGATATGA	2.2	1.58	1.17	1.46	0.731	0.97	0.241	1.59	0.59	1.99
GCTACTGGGGCATCAGCAGGTTACCATAACTTAA	5.96	5.52	0.447	0.741	0.599	0.0663	-0.537	0.497	-0.28	0.962
ACTAGCAGGCCAAGTTTGGGTCACCCAAACAAAG	0.771	1.58	-0.22	-0.356	0.716	1.08	-0.637	1.89	-1.22	2.06
CCGACTGGGGCAAAGGTTACCATTCTCAGTACGA	4.87	5.9	0.712	0.351	3.82	2.41	-0.502	3.87	-0.539	2.39
CCGAATAGGTTATGGGGCATTCAGGCAACGGTGA	1.26	1.71	-0.226	-0.668	0.678	0.141	-0.0555	0.892	0.0562	1.27
AATACAGGGTCACTAGGCCAGAGTCGGTACGAAT	4.04	5.73	1.74	1.6	2.69	3.08	0.172	4.13	1.14	4.1
ATCTCTACGTAAAGTTCAGTGAAAGATCGATAGA	-0.332	0.634	1.64	1.55	1.75	1.93	1.97	1.39	1.12	3.02
ATCTCTAGGTAACCAAGTTCAGTGACTGCCGAAC	4.09	2.78	0.981	0.674	1.09	2.14	2.22	0.968	1.12	1.14
CCTAGTTGGTCAGGAGCTCACACACCGGATATGA	0.512	0.377	0.181	-0.1	0.317	-0.386	-0.151	-0.201	0.575	0.469
CCTACTAGGTCAATGGTCAGCTAAAGCAGCTCGC	7.63	7.77	2.1	1.05	2.62	1.26	0.377	1.95	0.521	3.89
TCTATTAGTGGATTAGGGCAACCGAAACAGCGGA	2.45	2.24	0.96	1.11	1.27	0.235	0.482	0.458	1.39	0.682
GCAGACAGGTGAAACGCAGGTAAGTCAGGGTGGC	0.702	0.327	-0.327	-0.89	-0.504	-0.471	-0.705	0.101	-0.533	0.61

Sequence	PBM binding z-score [1]	PBM binding z-score [2]	PBM binding z-score [3]	PBM binding z-score [4]	PBM binding z-score [5]	PBM binding z-score [6]	PBM binding z-score [7]	PBM binding z-score [8]	PBM binding z-score [9]	PBM binding z-score [10]
ACTTACGCGTCAACGAGGTTATAGCACGCGTATA	-0.0489	0.00944	0.527	-0.0395	0.374	1.04	-0.0402	1.15	0.181	0.516
GCTAGTTGGTCAGTAAAAGGTCACACAACGGTCG	0.826	2.77	0.539	0.321	3.81	5.2	1.19	6.17	2.05	4.43
TCATACAGGTAATACAGGTGAAAGTCGGCATCTA	3.1	2.32	1.11	1.28	1.24	0.855	0.48	1.23	1.28	0.835
TCGAGTAGGTTAGTCGGGGCATTTAGCCAACATA	2.28	1.85	-0.436	-0.412	0.35	0.275	-0.067	0.501	-0.283	0.582
GCTAGGAGGACAAGGTCAGAGCTTTGTCCGTAGA	1.13	1.17	-0.92	-1.52	0.32	1.57	-0.305	1.89	-1.07	3.41
GCATATAGGTAGTACAAGGTGAAAGTCCGATTGT	0.709	1.04	0.664	0.977	-0.146	0.403	0.176	0.66	0.249	0.368
CCTTACGCGTCACTGACAGGTTATAGCATTTGGA	0.598	-0.176	0.212	0.276	0.943	0.459	0.407	0.676	1.36	0.243
TCTTGTAGATCAACAGAAGGTTAAGAAAGATCGA	2.05	0.787	0.882	0.062	-0.0281	0.812	0.0567	0.954	-0.338	0.701
CCGACTGGGGCATAAGGGTACCATAAGCCAGCCC	1.55	1.97	-1.37	-1.11	-0.201	-0.472	-0.387	-0.246	-0.606	0.641
CCTTACGGGTCACTGACGGGTTATAGCATTTGGA	2.64	3.56	0.267	0.298	3.14	3.66	-0.038	4.82	0.976	4.04
CCTCGGAGGACCGAAGGTCAGAGCTGTCCGCTTT	-0.463	-0.175	-1.41	-1.98	0.693	1.16	-0.615	1.55	-0.211	2.2
GCATAAAGGTAATACAAGGTGAAAGTCCGATTGT	0.839	1.67	0.773	0.759	0.757	1.42	-0.0245	1.99	0.262	1.11
AATACAGGGTCACTAGGCCAGTGTAGGTACGAAT	4.34	5.58	1.71	1.25	2.55	3.37	0.255	4.63	0.647	4.13
CCTTACGGGTCACGAGGTTTTAGCACGACGAGCG	4.32	5.48	0.0926	0.246	2.12	3.85	-0.106	4.95	0.695	4.54
CAAACTAGGTCAATGGTCAAAGTCGAGCCAACCA	8.19	8.52	2.18	0.945	1.27	1.38	0.195	2.25	0.441	3.9
CCTACTGGGGCAAAGGTTACCATACTCAGTACGA	5.92	7.16	3.64	1.43	4.58	2.6	-0.144	4.19	-0.0268	2.6
GAAACAGGGTCAGCTAGAGGCCAGAGTATGGAAA	2.53	3.11	0.33	-0.985	3.56	3.46	-0.0723	4.93	0.262	4.14
TCTAGTTGGTCCCGGAGGTCACACACGACGGGTA	1.7	1.82	0.461	1	2.76	4.18	1.4	4.64	1.21	3.41
ACTATTAGTTGAGACGAGGGCAACCGGTAGGTTG	0.0734	0.502	0.336	-0.0704	-0.0372	1.47	0.373	0.84	0.204	1.4
